Source: PubChem BioAssay (Tox21)
Records with an inconclusive call do not appear. A call without a number means that no potency is given here. Activity calls are given as the source filed them. Unless noted, the call rests on the fitted dose curve.

Legend:
[1] = qHTS assay to identify small molecule antagonists of the sonic hedgehog signaling (Shh) pathway (AID 1259369); further: nearly all actives have a fitted effect of over 45% in size; further: potency means the concentration at half of the fitted maximal effect
Outline: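 Cells are plated and held 4hr at 37 C, compounds (DMSO) are pinned in, conditioned medium is added to stimulate the pathway, and after 24hr luciferase reagent is added for 30min before luminescence is read.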

[2] = target: Estrogen receptor beta (Homo sapiens) (UniProt Q92731); test: qHTS assay to identify small molecule agonists of the estrogen receptor beta (ER-beta) signaling pathway (AID 1259377; active means well fitted activation curve with a large enough effect in the signal ratio in the repeat runs, not every such curve was filed as active; the % refers to the signal ratio)
Outline: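 Beta-lactamase reporter readout: fluorescence of LiveBLAzer B/G FRET substrate after 2 h at room temperature, following 16 h compound treatment of ER-beta-UAS-bla HEK293T cells at 37C in 2% charcoal-stripped FBS medium.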

[3] = qHTS assay to identify small molecule agonists of the androgen receptor (AR) signaling pathway in the presence of an antagonist - cell viability counter screen (AID 1259379; active means well fitted curve in the direction sought with a large enough effect in the repeat runs; an effect the other way counts as inactive or inconclusive;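 further: MDA-kb2 human breast cancer cells carrying an MMTV luciferase reporter; series mostly up to about 92 µM; nearly all actives have a fitted effect of over 25% in size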)
Outline: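 Cytotoxicity is assessed by CellTiter-Fluor in MDA-kb2 cells carrying an MMTV-driven luciferase reporter. Cells receive 3.0uM nilutamide plus compounds at 15 concentrations and incubate 16 hr at 37C without CO2 before fluorescence reading.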

[4] = qHTS assay to identify small molecule antagonists of the estrogen receptor beta (ER-beta) signaling pathway - cell viability counter screen (AID 1259382; active means well fitted curve in the direction sought with a large enough effect in the repeat runs; an effect the other way counts as inactive or inconclusive; further: nearly all actives have a fitted effect of over 55% in size; further: potency means the concentration at half of the fitted maximal effect)
Outline: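 Cytotoxicity counter screen multiplexed with the beta-lactamase antagonist assay: GripTite HEK293T ER-beta-bla cells were treated 16 hr with test chemicals in the presence of 1nM 17-beta-estradiol, and viability was measured by CellTiter-Glo.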

[5] = target: Estrogen receptor (Homo sapiens) (UniProt P03372); test: qHTS assay to identify small molecule agonists of the estrogen receptor alpha (ER-alpha) signaling pathway in the presence of an antagonist (AID 1259383); further: top concentration of the series differs between compounds; nearly all actives have a fitted effect of over 15% in size
Outline: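 Agonist-mode confirmation in the presence of the ER antagonist ICI-182,780 at 10.0nM final. Breast-derived VM7Luc4E2 reporter cells were exposed to compounds for 22hr, and ERE-driven luciferase was quantified by luminescence.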

[6] = qHTS assay to identify small molecule agonists or antagonists of the thyroid stimulating hormone receptor (TSHR) signaling pathway - wild type cell line counter screen (AID 1259384)
Outline: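 Wild-type Hek293 cells, 800/well, 18 h at 37C, then compound with Ro20-1724 for 30 min RT. cAMP by HTRF (cAMP-d2/anti-cAMP cryptate), 1 h RT, fluorescence read. 15 concentrations, triplicates.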

[7] = target: Thyrotropin receptor (Homo sapiens) (UniProt P16473); test: qHTS assay to identify small molecule antagonists of the thyroid stimulating hormone receptor (TSHR) signaling pathway (AID 1259385); further: nearly all actives have a fitted effect of over 20% in size; further: potency means the concentration at half of the fitted maximal effect
Outline: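 TSHR-HEK293 cells (800/well) plated 18 h, then compounds with Ro20-1724 and TSH at 1.5 ng/mL final, 30 min at room temperature. cAMP quantified by HTRF (cAMP-d2/anti-cAMP-cryptate, 1 h); 15 concentrations in triplicate.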

[8] = qHTS assay to identify small molecule agonists of the estrogen receptor alpha (ER-alpha) signaling pathway in the presence of an antagonist - cell viability counter screen (AID 1259386; active means well fitted curve in the direction sought with a large enough effect in the repeat runs; an effect the other way counts as inactive or inconclusive;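 further: series mostly up to about 92 µM; cells exposed to compounds for 22 h at 37 °C before the viability read; nearly all actives have a fitted effect of over 30% in size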)
Outline: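 Cytotoxicity was measured in parallel with the ERE-luciferase agonist screen, in the same wells. The cells were VM7Luc4E2, which endogenously express ER-alpha, and treatment was with compounds plus 10.0nM ICI-182,780 for 22hr.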

[9] = target: Progesterone receptor (Homo sapiens) (UniProt P06401); test: qHTS assay to identify small molecule agonists of the progesterone receptor (PR) signaling pathway (AID 1346784); further: nearly all actives have a fitted effect of over 30% in size
Outline: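 HEK 293T PR-UAS-bla reporter cells, 2% charcoal-stripped FBS; 6 hr settle at 37C/5% CO2, compound (DMSO) 16 hr, LiveBLAzer B/G FRET substrate 2 hr RT, fluorescence intensity read.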

[10] = target: Progesterone receptor (Homo sapiens) (UniProt P06401); test: qHTS assay to identify small molecule antagonists of the progesterone receptor (PR) signaling pathway (AID 1346795; active means well fitted inhibition curve with a large enough effect in the signal ratio in the repeat runs, not every such curve was filed as active; the % refers to the signal ratio)
Outline: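 Beta-lactamase reporter, HEK293T PR-UAS-bla line; 2% charcoal-stripped FBS; 6 hr pre-incubation, 37C/5% CO2. Compound + R5020 1 nM final, 16 hr. LiveBLAzer B/G FRET substrate, 2 hr RT; fluorescence intensity read.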

[11] = qHTS assay to identify small molecule antagonists of the progesterone receptor (PR) signaling pathway - cell viability counter screen (AID 1346798; active means well fitted curve in the direction sought with a large enough effect in the repeat runs; an effect the other way counts as inactive or inconclusive; further: nearly all actives have a fitted effect of over 50% in size; further: potency means the concentration at half of the fitted maximal effect)
Outline: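 Luminescence readout (CellTiter-Glo, 30 min, RT) of viability in PR-UAS-bla HEK293T cells exposed to compound and R5020 agonist for 16 hr at 37C, 5% CO2; run in the same wells as the beta-lactamase reporter read.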

[12] = qHTS assay to identify small molecule agonists of the progesterone receptor (PR) signaling pathway - cell viability counter screen (AID 1346799); further: nearly all actives have a fitted effect of over 45% in size; further: potency means the concentration at half of the fitted maximal effect
Outline: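 HEK293T PR-UAS-bla, 3,000 cells/well, 2% charcoal-stripped FBS; 6 h settle, compound 16 h at 37C/5% CO2; LiveBLAzer 2 h RT, then CellTiter-Glo 30 min RT, luminescence read.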

[13] = qHTS assay to identify small molecule antagonists of the TGF-beta/Smad signaling pathway - cell viability counter screen (AID 1346824; active means well fitted curve in the direction sought with a large enough effect in the repeat runs; an effect the other way counts as inactive or inconclusive; further: nearly all actives have a fitted effect of over 50% in size)
Outline: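 SBE-bla HEK 293T cells, incubated overnight, then compound plus 0.25 ng/mL TGF-beta1 (stock added) for 5 hr at 37 C. Viability was read in the same wells by CellTiter-Glo luminescence after 30 min at room temperature.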

[14] = qHTS assay to identify small molecule agonists of the TGF-beta/Smad signaling pathway - cell viability counter screen (AID 1346829; active means well fitted curve in the direction sought with a large enough effect in the repeat runs; an effect the other way counts as inactive or inconclusive; further: top concentration of the series differs between compounds; nearly all actives have a fitted effect of over 45% in size)
Outline: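 Tox21 qHTS format: SBE-bla HEK 293T cells treated with DMSO-dissolved compounds for 5 hr; CellTiter-Glo luminescence after 30 min at room temperature.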

[15] = qHTS assay to identify small molecule agonists of the TGF-beta/Smad signaling pathway (AID 1346859; active means well fitted activation curve with a large enough effect in the signal ratio in the repeat runs, not every such curve was filed as active; the % refers to the signal ratio; further: series mostly up to about 77 µM)
Outline: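 Read-out: fluorescence at 460 and 530 nm (405 nm excitation) after a 2 hr room-temperature incubation with beta-lactamase FRET substrate. SBE-bla HEK 293T cells had been treated with test compounds for 5 hr at 37 C.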

[16] = qHTS assay to identify small molecule agonists of the estrogen receptor beta (ER-beta) signaling pathway - cell viability counter screen (AID 1259380; active means well fitted curve in the direction sought with a large enough effect in the repeat runs; an effect the other way counts as inactive or inconclusive; further: nearly all actives have a fitted effect of over 30% in size; further: potency means the concentration at half of the fitted maximal effect)
Outline: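 Cytotoxicity is measured in parallel with the reporter screen: after 16 hr compound exposure at 37C and a 2 hr LiveBLAzer step, CellTiter-Glo is added to the same ER-beta-UAS-bla HEK293T wells and luminescence read after 30 min.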

[17] = target: Thyrotropin-releasing hormone receptor (Homo sapiens) (UniProt P34981); test: qHTS assay to identify small molecule antagonists of the thyrotropin-releasing hormone receptor (TRHR) signaling pathway (AID 1346877; active means well fitted inhibition curve with a large enough effect in the repeat runs, not every such curve was filed as active; further: series mostly up to about 51 µM)
Outline: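 Antagonism is measured as suppression of the calcium response to 1 nM TRH in TRHR-HEK293 cells that have been dye-loaded for 2 h at 37 °C after overnight plating. Each compound is tested at 15 concentrations in triplicate.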

[18] = target: Thyrotropin-releasing hormone receptor (Homo sapiens) (UniProt P34981); test: qHTS assay to identify small molecule agonists of the thyrotropin-releasing hormone receptor (TRHR) signaling pathway (AID 1346891);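 further: HEK293 cells expressing TRHR with calcium dye readout; series mostly up to about 58 µM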
Outline: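 HEK293/TRHR cells, 1500 per well, 18 h 37 °C; Ca dye 2 h 37 °C; pin-tool compound addition (agonist mode); kinetic fluorescence 3 min, 1 s reads; 15 concentrations, triplicate.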

[19] = target: Androgen receptor (Homo sapiens) (UniProt P10275); test: qHTS assay to identify small molecule agonists of the androgen receptor (AR) signaling pathway in the presence of an antagonist (AID 1259381); further: nearly all actives have a fitted effect of over 15% in size
Outline: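 Agonist-mode confirmation screen: human MDA-kb2 cells stably expressing luciferase under an MMTV promoter bearing AR and GR response elements, co-treated with 3.0uM nilutamide (final). Luminescence measured after 16hr compound incubation.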

[20] = target: Estrogen receptor beta (Homo sapiens) (UniProt Q92731); test: qHTS assay to identify small molecule antagonists of the estrogen receptor beta (ER-beta) signaling pathway (AID 1259378; active means well fitted inhibition curve with a large enough effect in the signal ratio in the repeat runs, not every such curve was filed as active; the % refers to the signal ratio)
Outline: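 ER-beta-UAS-bla HEK293T cells in 2% charcoal-stripped FBS medium treated with compound plus 1nM final 17-beta-estradiol for 16 hr at 37C. Beta-lactamase reporter read by FRET substrate fluorescence after 2 hours at room temperature.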

Estrogen receptor beta (Homo sapiens), sequence (Q92731 whole entry, looked up): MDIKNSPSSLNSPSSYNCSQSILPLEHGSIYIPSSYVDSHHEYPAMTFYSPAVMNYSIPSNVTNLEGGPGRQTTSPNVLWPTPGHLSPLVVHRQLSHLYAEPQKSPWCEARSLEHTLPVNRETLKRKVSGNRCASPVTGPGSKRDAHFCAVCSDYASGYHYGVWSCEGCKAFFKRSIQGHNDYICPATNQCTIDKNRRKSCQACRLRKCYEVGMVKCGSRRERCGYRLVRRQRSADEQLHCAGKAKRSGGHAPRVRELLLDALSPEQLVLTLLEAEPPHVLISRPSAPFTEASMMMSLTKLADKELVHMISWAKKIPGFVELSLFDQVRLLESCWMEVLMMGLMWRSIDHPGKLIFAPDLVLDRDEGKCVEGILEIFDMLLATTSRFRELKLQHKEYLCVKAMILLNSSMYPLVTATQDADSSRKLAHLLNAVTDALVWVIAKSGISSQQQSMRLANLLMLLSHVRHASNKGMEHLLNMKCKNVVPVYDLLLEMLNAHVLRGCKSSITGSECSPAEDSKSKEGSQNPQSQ
Progesterone receptor (Homo sapiens), sequence (P06401 whole entry, looked up): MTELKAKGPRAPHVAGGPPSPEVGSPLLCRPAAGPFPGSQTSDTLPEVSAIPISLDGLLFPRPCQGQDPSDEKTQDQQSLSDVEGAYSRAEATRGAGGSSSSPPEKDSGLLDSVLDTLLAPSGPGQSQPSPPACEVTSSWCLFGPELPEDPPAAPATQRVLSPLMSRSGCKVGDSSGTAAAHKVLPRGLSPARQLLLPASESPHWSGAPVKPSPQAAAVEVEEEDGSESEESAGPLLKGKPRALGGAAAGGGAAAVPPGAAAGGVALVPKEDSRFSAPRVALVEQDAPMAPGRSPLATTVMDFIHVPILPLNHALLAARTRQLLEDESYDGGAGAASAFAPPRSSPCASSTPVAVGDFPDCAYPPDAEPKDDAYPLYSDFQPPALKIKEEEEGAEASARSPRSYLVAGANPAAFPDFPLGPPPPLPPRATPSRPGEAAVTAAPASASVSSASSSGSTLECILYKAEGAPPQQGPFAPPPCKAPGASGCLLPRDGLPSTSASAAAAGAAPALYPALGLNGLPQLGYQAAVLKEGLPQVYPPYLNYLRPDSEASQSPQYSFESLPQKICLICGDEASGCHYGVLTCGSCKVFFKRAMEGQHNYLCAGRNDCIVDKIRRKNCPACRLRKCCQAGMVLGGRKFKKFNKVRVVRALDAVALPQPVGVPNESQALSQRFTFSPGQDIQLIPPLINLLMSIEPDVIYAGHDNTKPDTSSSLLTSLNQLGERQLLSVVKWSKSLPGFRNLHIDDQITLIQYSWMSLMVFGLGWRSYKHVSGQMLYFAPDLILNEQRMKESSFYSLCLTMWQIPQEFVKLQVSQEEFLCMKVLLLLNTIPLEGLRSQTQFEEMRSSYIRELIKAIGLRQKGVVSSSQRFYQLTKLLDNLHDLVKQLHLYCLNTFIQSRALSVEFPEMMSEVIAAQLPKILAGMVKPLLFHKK
Estrogen receptor (Homo sapiens), sequence (P03372 whole entry, looked up): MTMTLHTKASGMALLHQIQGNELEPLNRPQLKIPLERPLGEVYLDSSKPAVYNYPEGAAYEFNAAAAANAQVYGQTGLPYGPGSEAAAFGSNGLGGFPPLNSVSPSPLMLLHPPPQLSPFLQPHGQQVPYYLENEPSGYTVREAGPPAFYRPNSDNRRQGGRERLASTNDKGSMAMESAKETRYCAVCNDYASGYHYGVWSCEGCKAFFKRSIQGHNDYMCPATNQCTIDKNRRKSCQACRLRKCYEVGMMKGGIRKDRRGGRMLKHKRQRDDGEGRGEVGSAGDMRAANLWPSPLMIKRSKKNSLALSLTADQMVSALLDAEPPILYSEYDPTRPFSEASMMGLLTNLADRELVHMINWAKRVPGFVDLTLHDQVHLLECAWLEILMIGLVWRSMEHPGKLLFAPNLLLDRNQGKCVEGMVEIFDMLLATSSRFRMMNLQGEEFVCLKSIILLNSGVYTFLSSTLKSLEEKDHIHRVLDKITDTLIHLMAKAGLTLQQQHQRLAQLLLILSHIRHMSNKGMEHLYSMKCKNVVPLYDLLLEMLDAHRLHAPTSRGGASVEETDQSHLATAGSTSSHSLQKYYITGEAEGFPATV
Androgen receptor (Homo sapiens), sequence (P10275 whole entry, looked up): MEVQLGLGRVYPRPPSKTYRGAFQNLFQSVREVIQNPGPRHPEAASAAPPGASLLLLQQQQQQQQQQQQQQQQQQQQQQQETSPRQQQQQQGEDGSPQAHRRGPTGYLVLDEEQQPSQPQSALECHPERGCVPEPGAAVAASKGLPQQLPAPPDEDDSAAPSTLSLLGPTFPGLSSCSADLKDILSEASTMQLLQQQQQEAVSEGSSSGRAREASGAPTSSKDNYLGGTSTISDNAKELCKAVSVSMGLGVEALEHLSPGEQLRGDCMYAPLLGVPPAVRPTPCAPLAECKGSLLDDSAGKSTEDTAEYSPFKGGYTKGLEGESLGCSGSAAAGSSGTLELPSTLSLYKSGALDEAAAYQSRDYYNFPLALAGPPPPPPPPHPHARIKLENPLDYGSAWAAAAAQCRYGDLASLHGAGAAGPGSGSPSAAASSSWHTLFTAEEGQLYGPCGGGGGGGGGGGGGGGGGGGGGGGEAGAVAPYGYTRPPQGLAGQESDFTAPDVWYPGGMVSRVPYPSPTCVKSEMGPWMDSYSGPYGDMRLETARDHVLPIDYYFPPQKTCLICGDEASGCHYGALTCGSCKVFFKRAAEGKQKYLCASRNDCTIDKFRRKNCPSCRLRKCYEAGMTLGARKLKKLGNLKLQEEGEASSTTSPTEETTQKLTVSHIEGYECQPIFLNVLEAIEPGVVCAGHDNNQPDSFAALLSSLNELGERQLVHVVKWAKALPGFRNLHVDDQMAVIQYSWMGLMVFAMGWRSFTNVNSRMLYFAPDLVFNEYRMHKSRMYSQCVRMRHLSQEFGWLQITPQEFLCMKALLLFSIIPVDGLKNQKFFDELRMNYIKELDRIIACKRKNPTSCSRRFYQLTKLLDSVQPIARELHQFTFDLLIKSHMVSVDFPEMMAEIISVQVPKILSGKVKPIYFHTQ
Thyrotropin receptor (Homo sapiens), sequence (P16473 whole entry, looked up): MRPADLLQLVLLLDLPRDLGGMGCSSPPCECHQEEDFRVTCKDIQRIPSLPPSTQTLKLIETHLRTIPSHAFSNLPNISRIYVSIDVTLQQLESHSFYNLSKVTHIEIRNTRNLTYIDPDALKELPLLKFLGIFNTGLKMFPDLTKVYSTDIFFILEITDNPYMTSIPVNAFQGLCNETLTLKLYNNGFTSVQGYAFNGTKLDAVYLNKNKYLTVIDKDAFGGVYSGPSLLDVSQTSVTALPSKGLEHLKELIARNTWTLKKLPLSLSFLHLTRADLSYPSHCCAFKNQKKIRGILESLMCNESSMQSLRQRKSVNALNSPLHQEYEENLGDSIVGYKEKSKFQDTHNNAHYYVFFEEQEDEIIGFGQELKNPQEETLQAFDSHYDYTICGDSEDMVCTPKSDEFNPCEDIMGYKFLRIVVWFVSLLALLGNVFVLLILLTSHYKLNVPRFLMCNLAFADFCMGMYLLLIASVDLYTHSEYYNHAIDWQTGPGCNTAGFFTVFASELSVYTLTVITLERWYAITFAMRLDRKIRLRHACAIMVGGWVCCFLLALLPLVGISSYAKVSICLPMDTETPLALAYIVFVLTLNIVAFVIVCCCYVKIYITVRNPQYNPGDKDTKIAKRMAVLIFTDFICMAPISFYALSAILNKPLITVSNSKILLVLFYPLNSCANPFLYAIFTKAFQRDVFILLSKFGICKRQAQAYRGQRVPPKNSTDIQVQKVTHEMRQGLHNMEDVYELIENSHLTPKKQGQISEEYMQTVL
Thyrotropin-releasing hormone receptor (Homo sapiens), sequence (P34981 whole entry, looked up): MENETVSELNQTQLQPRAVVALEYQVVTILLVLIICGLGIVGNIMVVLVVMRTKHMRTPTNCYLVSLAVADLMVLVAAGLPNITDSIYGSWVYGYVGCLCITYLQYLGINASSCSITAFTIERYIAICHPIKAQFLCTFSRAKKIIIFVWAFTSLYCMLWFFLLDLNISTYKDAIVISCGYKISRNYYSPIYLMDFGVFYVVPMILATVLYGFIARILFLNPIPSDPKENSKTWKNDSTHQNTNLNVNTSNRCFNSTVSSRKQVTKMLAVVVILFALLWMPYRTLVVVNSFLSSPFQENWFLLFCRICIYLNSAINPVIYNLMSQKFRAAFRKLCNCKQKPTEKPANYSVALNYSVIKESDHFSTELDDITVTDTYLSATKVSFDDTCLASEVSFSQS

SMILES | Potency [1] | Potency [2] | Potency [3] | Potency [4] | Potency [5] | Potency [6] | Potency [7] | Potency [8] | outcome [9] | Potency [10] | Potency [11] | Potency [12] | Potency [13] | Potency [14] | outcome [15] | Potency [16] | outcome [17] | Potency [18] | Potency [19] | Potency [20]
N=C(N=C(N)N)N1CCOCC1 | inactive | inactive | inactive | inactive | inactive | inactive | inactive | inactive | inactive | inactive | inactive | inactive | inactive | inactive | inactive |  |  |  |  | 
O=c1[nH]cnc2ccccc12 | inactive | inactive | inactive | inactive | inactive | inactive | inactive | inactive | inactive |  | inactive | inactive | inactive | inactive | inactive | inactive |  |  |  | 
CC1=CC(=O)/C(=C(/C)O)C(=O)O1 | inactive | inactive | inactive | inactive | inactive | inactive | inactive | inactive |  | inactive | inactive | inactive | inactive | inactive | inactive | inactive | inactive | inactive |  | 
CCCCCCc1ccc(N)cc1 | inactive | inactive |  | inactive | inactive | inactive | inactive | inactive | inactive | inactive | inactive | inactive | inactive | inactive | inactive | 27.3 µM (active) | inactive | inactive | inactive | 
C[C@H](CCC(=O)O)[C@H]1CC[C@H]2[C@@H]3[C@H](O)C[C@@H]4C[C@H](O)CC[C@]4(C)[C@H]3CC[C@]12C | inactive | inactive |  | inactive | inactive |  | inactive | inactive |  |  | inactive | inactive | inactive | inactive |  |  | inactive | inactive |  | 
CCCC(=O)OCC | 68.6 µM (active) | inactive |  | inactive | inactive | inactive | inactive | inactive |  | inactive | inactive | inactive | inactive | inactive | inactive |  | inactive | inactive |  | 
Cc1ccc2c(ccc3ccccc32)c1 | inactive | inactive | inactive | inactive | inactive | inactive |  | inactive | inactive |  | inactive | inactive | inactive | inactive | inactive | inactive | inactive | inactive |  | 
NCc1ccccc1 | inactive | inactive | inactive | inactive |  | inactive | inactive | inactive | inactive | inactive |  | inactive | inactive | inactive | inactive | inactive | inactive | inactive |  | 
COCCOCCOCCOCCOC | inactive | inactive | inactive |  | inactive | inactive | inactive | inactive | inactive |  |  | 21.7 µM (active) | inactive | inactive | inactive |  | inactive | inactive | inactive | 
Cn1c(N)nc2nc[nH]c2c1=O | inactive | inactive |  | inactive |  |  | 48 µM (active) | inactive |  |  |  | inactive | inactive | inactive | inactive |  | inactive | inactive |  | inactive
Nc1nc(CC(=O)O)cs1 | inactive | inactive | inactive |  |  | inactive | inactive | inactive |  |  |  |  | inactive | inactive | inactive |  | inactive | inactive |  | 
CCCCCCCCCC(=O)OCC | inactive |  | inactive | inactive | inactive |  | inactive | inactive | inactive | inactive | inactive | inactive | inactive | inactive | inactive | inactive |  |  |  | inactive
CCCc1ccccc1 | inactive |  | inactive | inactive | inactive | inactive | inactive | inactive | inactive |  | inactive | inactive | inactive | inactive | inactive | inactive | inactive | inactive |  | inactive
CCN(CC)CCNC(C(=O)OCCC(C)C)c1ccccc1 (stereo not drawn) | inactive |  |  |  | inactive | inactive | inactive | inactive | inactive | inactive |  |  | inactive | inactive | inactive |  | inactive | inactive |  | inactive
SC1CCCC1 | inactive |  |  | inactive | inactive | inactive | inactive | inactive | inactive | inactive | inactive | inactive | inactive | inactive | inactive |  |  |  |  | inactive
CC[C@H](C)[C@@H](C(=O)O)n1sc2ccccc2c1=O | 27.3 µM (active) |  | inactive | 30.6 µM (active) | inactive | inactive | inactive | inactive | inactive | inactive | 30.6 µM (active) | inactive | inactive | inactive | inactive | 54.5 µM (active) | inactive | inactive |  | 
NC(=S)N/N=C/c1cccnc1 | inactive |  | inactive | inactive |  | inactive |  | inactive | inactive | inactive | inactive |  | inactive | inactive | inactive | inactive | inactive | inactive | inactive | 
